These results are taken from PubChem BioAssay (EPA / NIEHS).

Results filed as inconclusive are left out. Activity calls are given as the source filed them. How the source made its calls: active means hit-call score of the fitted dose curve at least 0.9, where 1 is the maximum; inconclusive means response in the unintended direction; inactive means score below 0.9.

Usually AC50 stands for the concentration giving half of the maximal activity seen.

human Matrix Metalloproteinase-1 (MMP1), MMP1 (gene 4312), sequence (P03956 whole entry, looked up): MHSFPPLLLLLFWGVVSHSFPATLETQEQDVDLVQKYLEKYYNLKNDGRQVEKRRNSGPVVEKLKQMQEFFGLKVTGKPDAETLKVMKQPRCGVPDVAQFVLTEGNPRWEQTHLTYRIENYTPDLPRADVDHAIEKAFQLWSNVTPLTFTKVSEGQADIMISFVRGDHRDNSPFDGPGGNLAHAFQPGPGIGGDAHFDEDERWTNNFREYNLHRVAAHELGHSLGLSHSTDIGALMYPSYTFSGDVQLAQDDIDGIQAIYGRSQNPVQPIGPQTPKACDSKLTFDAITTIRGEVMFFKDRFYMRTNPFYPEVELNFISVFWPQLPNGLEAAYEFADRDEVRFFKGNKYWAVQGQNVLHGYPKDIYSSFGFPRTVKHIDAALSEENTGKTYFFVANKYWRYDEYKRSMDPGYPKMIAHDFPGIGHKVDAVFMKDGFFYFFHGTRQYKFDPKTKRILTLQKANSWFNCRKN

One assay concerns the target human Matrix Metalloproteinase-1 (MMP1), MMP1 (gene 4312) (UniProt P03956). Description: NVS_ENZ_hMMP1: NovaScreen (NVS) Enzymatic Assay for human Matrix Metalloproteinase-1 (MMP1) (AID 2283181). As for the experimental part:
NVS_ENZ_hMMP1 is a biochemical, single-readout assay that uses extracted gene-proteins in a cell-free assay. Measurements were taken 1 hour after chemical dosing in a 96-well plate.NVS_ENZ_hMMP1 is one of one assay component(s) measured or calculated from the NVS_ENZ_hMMP1 assay. It is designed to make measurements of enzyme activity, a form of enzyme reporter, as detected with fluorescence intensity signals by Fluorescence technology.Data from the assay component NVS_ENZ_hMMP1 was analyzed into 1 assay endpoint. This assay endpoint, NVS_ENZ_hMMP1, was analyzed in the positive analysis fitting direction relative to DMSO as the negative control and baseline of activity. Using a type of enzyme reporter, loss-of-signal activity can be used to understand changes in the enzymatic activity as they relate to the gene MMP1. Furthermore, this assay endpoint can be referred to as a primary readout, because this assay has produced multiple assay endpoints where this one serves a enzymatic activity function. To generalize the intended target to other relatable targets, this assay endpoint is annotated to the protease intended target family, where the subfamily is matrix metalloproteinase.
Binding assays used specific radioligands (tritiated, iodinated) with non-radioactive competitive displacement ligands in agonist or antagonist protocols (as indicated) and various reference compounds and inhibitors to titrate specific binding to receptors and transporters. Most enzyme assays (CYPs, kinases, phosphatases, proteases, HDACs) used recombinant protein and specific substrates (fluorescence mostly, some colorimetric and radioactive) and inhibitors, followed by a biochemical separation of substrate and product. All assays for the biochemical HTS were initially run in duplicate at a single concentration (10 uM for CYP450 assays and 25 uM for all others). Assay-chemical combinations meeting a pre-defined threshold (e.g., 30% inhibition and other criteria defined below) were then run in singleton concentration-response format with maximum concentration of 20 uM for CYPs and 50 uM for all others. Each assay was run with positive and negative controls, and concurrent controls on every plate. The follow-up (secondary) screen tested active chemical-pairs in concentration series, as well as a few additional assays not tested in the primary screen, some selected negative inactives, and several cases re-run in the concentration series for confirmatory purposes.
`CCCCCCCCCC[N+](C)(C)CCCCCCCCCC`: the result was inactive. Consider `Oc1ccc(C(c2ccc(O)cc2)(C(F)(F)F)C(F)(F)F)cc1`, for which the AC50 was 5.26 µM (active). The same measure, in the same setting: then `CC(C)(c1ccccc1)c1ccc(O)cc1`, with 10.5 µM (active). As for `O=C(O)C(F)(F)C(F)(F)C(F)(F)C(F)(F)C(F)(F)C(F)(F)C(F)(F)C(F)(F)C(F)(F)F`, the outcome was inactive.

Consider `O=NN(c1ccccc1)c1ccccc1`, for which the compound was classed as inactive.

The target of the next assay is human Matrix Metalloproteinase-9 (MMP9), MMP9 (gene 4318) (UniProt P14780). Description: NVS_ENZ_hMMP9: NovaScreen (NVS) Enzymatic Assay for human Matrix Metalloproteinase-9 (MMP9) (AID 2283190).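 Further: cell-free recombinant MMP9 protease activity read by fluorescent substrate signal; active means inhibition seen as loss of fluorescence signal versus DMSO.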 In outline: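 Cell-free fluorescence-intensity enzyme activity assay using extracted protein, read 1 h after dosing. Loss of signal versus DMSO baseline indicates inhibition; primary screen in duplicate at 25 uM, actives followed up in concentration series.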
human Matrix Metalloproteinase-9 (MMP9), MMP9 (gene 4318), sequence (P14780 whole entry, looked up): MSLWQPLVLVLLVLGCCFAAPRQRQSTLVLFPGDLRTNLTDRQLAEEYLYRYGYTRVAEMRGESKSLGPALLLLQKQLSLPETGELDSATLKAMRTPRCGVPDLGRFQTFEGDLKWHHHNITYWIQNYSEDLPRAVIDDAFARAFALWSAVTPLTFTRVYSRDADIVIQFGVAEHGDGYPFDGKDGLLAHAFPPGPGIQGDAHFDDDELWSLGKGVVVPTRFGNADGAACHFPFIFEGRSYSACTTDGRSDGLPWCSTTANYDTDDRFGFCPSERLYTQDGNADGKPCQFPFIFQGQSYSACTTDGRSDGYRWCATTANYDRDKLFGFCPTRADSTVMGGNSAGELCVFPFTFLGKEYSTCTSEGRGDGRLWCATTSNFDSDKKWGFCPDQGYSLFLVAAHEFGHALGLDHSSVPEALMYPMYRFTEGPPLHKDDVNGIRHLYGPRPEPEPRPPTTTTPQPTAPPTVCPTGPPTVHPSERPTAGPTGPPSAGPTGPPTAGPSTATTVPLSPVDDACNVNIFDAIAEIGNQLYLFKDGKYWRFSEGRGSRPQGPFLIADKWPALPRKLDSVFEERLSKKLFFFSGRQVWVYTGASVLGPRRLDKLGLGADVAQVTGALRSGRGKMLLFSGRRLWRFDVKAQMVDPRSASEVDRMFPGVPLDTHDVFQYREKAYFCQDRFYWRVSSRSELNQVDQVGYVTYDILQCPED
For the compound `Sc1ccccc1`, the AC50 was 4.12 µM (active). As to `CO/C=C(/C(=O)OC)c1ccccc1COc1cccc(C(F)(F)F)n1`, the result was inactive.

With `CCCCCCCCCc1ccc(O)cc1`, the outcome was inactive.

For a further assay, the target named is human Phosphodiesterase 5 (PDE5), PDE5A (gene 8654) (UniProt O76074). Description: NVS_ENZ_hPDE5: NovaScreen (NVS) Enzymatic Assay for human Phosphodiesterase 5 (PDE5) (AID 2283194). The method in brief:
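Screening began in duplicate at 25 uM, with actives taken into concentration-response. Enzyme activity of recombinant PDE5 toward its substrate was measured at 1 h by fluorescence mobility-shift detection, relative to DMSO controls.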
For `C[C@]12CCC(=O)C=C1CC[C@@H]1[C@@H]2CC[C@]2(C)C(=O)CC[C@@H]12`, the AC50 was 12.3 µM (active). Take `N#Cc1ccc(N(CC(N)=O)CC(F)(F)F)cc1C(F)(F)F`: the compound was classed as inactive. On the same count and under the same terms, then `CCC(C)(c1ccc(O)cc1)c1ccc(O)cc1`, with “inactive”; and `ClC(Cl)=C(c1ccc(Cl)cc1)c1ccc(Cl)cc1`, with “inactive”. Still for that read-out and setting: in the case of `Oc1c(Cl)c(Cl)c(Cl)c(Cl)c1Cl` it was “inactive”.
